Screens deposited in PubChem BioAssay by National Center for Advancing Translational Sciences (NCATS).
KB-3-1 cytotox: KB-3-1 parental cell cytotoxicity | KB-3-1 viability, CellTiter-Glo ATP luminescence, 72 h | 400,000 compounds, 1.4% hits | Potency, µM (highest dose often 46.1 µM), hits mostly cytotoxic; also: % is scaled to controls: 0 for no effect and ±100 for the full control effect; nearly all actives have a fitted effect of over 60% in size
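Parental KB-3-1 viability, qHTS format: 72 h compound exposure, 37 °C; CellTiter-Glo; media-only wells and DMSO plates as controls; concentration-effect fits on corrected data.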
HT1080-NT tox: kills 2HG-producing HT-1080-NT fibrosarcoma cells; HT-1080-NT fibrosarcoma viability, CellTiter-Glo ATP luminescence, 48 h; Potency, µM (doses to about 46.1 µM), for the others: at the highest dose activity, negative = less viability, usual class: cytotoxic; 360,000 compounds, 1.6% hits; AID 686970;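 also: NT is the 2HG producing partner of a matched IDH1 knockdown line; 0% = DMSO-treated cells and -100% = media-only wells without cells; nearly all actives have a fitted effect of over 55% in size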
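A 48-hour cytotoxicity screen used HT-1080-NT cells plated 2 hours before compound delivery. ATP-based CellTiter-Glo luminescence measured viability, normalized to DMSO and no-cell controls.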
HT1080 IDH1KD tx: HT-1080 IDH1 knockdown cell toxicity (counter line). HT-1080 IDH1 knockdown viability, ATP luminescence, 48 h. Potency, µM (doses to about 46.1 µM), without a hit: at the top dose activity, negative = toxicity, actives largely listed as cytotoxic. 360,000 compounds, 2% hits. AID 686971;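 also: 0% = DMSO wells and -100% = cell-free medium wells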
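Using the IDH1-knockdown HT-1080 line run in the same batch and compound series as the NT line, viability after 48 h at 37 °C was determined by CellTiter-Glo luminescence and expressed as % activity.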
SW480 rerep: DNA re-replication induction in SW480 cells. SW480 DNA re-replication, Hoechst DNA content imaging, 48 h. Potency, µM (series often up to 46.1 µM), without a hit: top-dose re-replication activation, usual class: activators. 340,000 compounds, 1.8% hits; also: % of control where 0% means no effect; nearly all actives have a fitted effect of over 55% in size
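Hoechst fluorescence of nuclei (405 nm excitation, 500-530 nm emission) measured by plate-scanning imager after 48 hr compound exposure at 37 C; re-replication scored as increased number of nuclei with elevated intensity.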
MCF10A rereplic: induces DNA re-replication in MCF 10a normal breast cells. MCF 10A DNA re-replication, Hoechst nuclear intensity, 48 h. Potency, µM (titrated, usually from 46.1 µM), inactives show top-dose activity, positive = re-replication, most hits filed as activators. 350,000 compounds, 2.9% hits. AID 624296; also: % of control where 0% means no effect; nearly all actives have a fitted effect of over 50% in size
KB-V1 cytotox: kills drug-selected multidrug resistant KB-V1 cells | KB-V1 MDR cells viability, CellTiter-Glo, 72 h | Potency, µM (doses to about 46.1 µM), most hits filed as cytotoxic | 400,000 compounds, 3.4% hits; also: % is scaled to controls: 0 for no effect and ±100 for the full control effect; nearly all actives have a fitted effect of over 60% in size
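Drug-selected KB-V1 cells, grown in DMEM lacking phenol red with 10% FBS, receive compound titrations; after three days at 37 degrees C, surviving cell ATP is quantified by CellTiter-Glo luminescence and responses normalized and curve-fitted.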
An asterisk follows results filed as active; i = inactive; ? = inconclusive; · = no result given; ! = not active in a repeat; [ ] = another dose, or the depositor's remark. A selection: hits, their analogues and other compounds. The true share with any hit is near 8%. Calls follow the shape of the dose curve; as a rule, active = well fitted curve in the direction sought with a large enough effect; inconclusive = small, poorly fitted or top-dose-only effect, or another doubt; inactive = no such curve, though single readings can be large; an effect the other way counts as inactive or inconclusive. Potency is read from the fitted curve at half-maximal effect.

SMILES	KB-3-1 cytotox	HT1080-NT tox	HT1080 IDH1KD tx	SW480 rerep	MCF10A rereplic	KB-V1 cytotox
O=C(N/N=C1\CCc2ccccc21)c1ccncc1	i	-9.2%	-9.4%	?	2.8%	i
Cc1nc(Sc2ccc(Cl)cc2)c(C#N)c(C)c1[N+](=O)[O-]	i	?	?	?	18.4µM*	?
O=C(Nc1ccc2nc(-c3ccco3)c(-c3ccco3)nc2c1)NC1CC1	i	-5.7%	-11.9%	?	25.1%	?
CC(=O)Nc1ccc(CC(=O)NCCC(c2ccccc2)c2ccccc2)cc1	i	25.9µM*	32.6µM*	20.6µM*	?	i
CCCCn1c(SCC(=O)Nc2nnc(C)s2)nc2c1c(=O)n(C)c(=O)n2C	i	3.9%	-7.0%	-3.0%	-0.7%	i
Cc1ccc(NC(=O)c2ccc3c(c2)NC(=O)c2ccccc2S3)cc1	6.51µM*	·	·	·	·	9.2µM*
O=C(Nc1ccccc1O)c1cc(S(=O)(=O)N2CCOCC2)c(Cl)cc1Cl	i	?	-22.3%	?	?	2.91µM*
O=C(N/N=C/c1ccc(Cl)cc1Cl)c1n[nH]c2c1CCCC2	5.17µM*	8.2µM*	6.51µM*	?	?	?
O=C(COC(=O)c1cc[n+]([O-])cc1)Nc1ccc(Cl)cc1[N+](=O)[O-]	i	-0.4%	8.4%	-6.9%	2.3%	i
CC(C)(C)C1=CC(=Nc2ccccc2N)C=C(C(C)(C)C)C1=O	?	?	?	?	-6.5%	?
Cc1cc2c(cc(C(=O)NCCCN3CCOCC3)n2Cc2ccc(Cl)cc2)o1	i	?	-25.0%	18.4µM*	23.1µM*	i
NNC(=O)Cn1c(-c2nonc2N)nc2ccccc21	i	1.5%	2.8%	-1.0%	2.2%	i
Fc1ccc(F)c(C2=NNC(=Nc3ccccc3F)SC2)c1	?	?	?	?	20.6µM*	?
CN(C)c1ccc(-c2nn3c(-c4cc(-c5ccccc5)n[nH]4)nnc3s2)cc1	?	·	·	·	·	i
CCOC(=O)c1cnc(SC)nc1Sc1ccccc1Cl	i	2.7%	9.5%[9.24 µM]	-4.7%	?	i
CCOc1ccc(Nc2nc(N)nc(CSC(=S)N3CCOCC3)n2)cc1	i	-1.4%	-13.5%	2.8%	3.4%	?
COc1ccc(NC(=O)c2cc3ccccc3oc2=O)cc1	i	11.6%	10.2%	·	·	i
CC1CCCN(C(=O)CSc2nnc3n(C4CCCC4)c(=O)c4ccccc4n23)C1 (stereo unspecified)	i	2.4%	6.1%	-9.1%	3.1%	i
CN1C=C/C(=C\c2cc[n+](C)c3ccccc23)c2ccccc21	i	?	6.51µM*	-23.5%	0.581µM*	i
CC(C)Cn1c(-c2csc3c2CCCC3)n[nH]c1=S	i	17.0%	0.1%	-8.1%	8.5%	20.6µM*
Cc1cc(C(=O)COC(=O)C2=COCCO2)c(C)n1-c1ccccc1	i	7.3%	-14.1%	0.4%	0.3%	13µM*
OC[C@@H]1[C@@H](c2ccc(Cl)cc2)C(c2ccc(F)cc2)=NN1c1ccccc1	i	?	?	4.11µM*	1.84µM*	i
CCCN1C(=O)c2ccccc2NC1c1ccc(Cl)c(Cl)c1 (stereo unspecified)	?	-0.3%	-2.0%	0.2%	16.0%	i
COc1ccc(S(=O)(=O)N(C)CC(=O)NCc2cccnc2)cc1OC	i	3.0%	2.6%	-4.7%	23.1µM*	i
O=C(Nc1cc(S(=O)(=O)N2CCOCC2)ccc1N1CCOCC1)c1ccccc1Cl	i	0.2%	16.8%	3.3%	-1.3%	i
SMILES	KB-3-1 cytotox	HT1080-NT tox	HT1080 IDH1KD tx	SW480 rerep	MCF10A rereplic	KB-V1 cytotox
COc1cc(OC)c(C(=O)OCC(=O)NC2CCCC2)cc1OC	i	16.0%	10.4%	-5.1%	-0.5%	i
CC(C)N(C(=O)COc1ccc(Br)cc1Cl)C(C)C	i	6.7%	14.1%	-7.6%	12.7%	14.6µM*
CC(C)(C)N(NC(=O)Nc1ccc(F)cc1)C(=O)c1ccccc1	i	1.8%	-3.1%	-4.6%	7.9%	i
Cc1ccc2c(c1)Oc1ccc(NC(=O)CCCl)cc1C(=O)N2	i	?	16.4µM*	?	?	?
Nc1ccc2nc(-c3ccccc3)c(-c3ccccc3)nc2c1	i	-3.9%	-1.7%	23.1µM*	20.6µM*	i
Cc1nn2c(Nc3ccc(F)cc3)c3c(nc2c1-c1ccccc1)CCC3	i	8.2%	9.5%	-5.4%	18.1%	?
Cc1cc(N2CCCC(C(=O)Nc3ccc4c(c3)CCC4)C2)n2ncnc2n1 (stereo unspecified)	?	-3.9%	?	2.4%	3.8%	4.61µM*
CCSc1ccc(C(=O)Nc2cccc(C)n2)cc1[N+](=O)[O-]	?	-0.5%	-9.3%	-57.2%	-56.8%	?
CCOC(=O)C1=C(C)NC(C)=C(C(=O)OCC)C1c1ccccc1C=CC(=O)OC(C)(C)C	·	·	·	29.9µM*	?	·
c1ccc(-c2cn3c4c(sc3n2)CCCC4)cc1	?	11.2µM*	?	?	20.6µM*!	?
COc1ccc(-c2nnc(NC(=O)c3ccc(S(=O)(=O)N4CCc5ccccc5C4)cc3)o2)cc1	?	?	-19.2%	?	-3.7%	10µM*
N#Cc1c(NC(=O)CSc2nc3ccccc3s2)sc2c1CCCC2	i	-1.4%	-2.5%	-11.2%	?	16.4µM*
COc1ccc(S(=O)(=O)NCCc2nnc3ccc(SCC(=O)Nc4cc(C)cc(C)c4)nn23)cc1	i	·	·	·	·	i
CC(C)Sc1nc2sc3c(c2c2nnc(SCC(=O)NCc4ccco4)n12)CCCC3	i	5.5%	3.2%	8.9%	?	18.4µM*
